67 molecules from PubChem BioAssay AID686979 (National Center for Advancing Translational Sciences (NCATS), 2013) can be followed below.

SMILES strings stand for the structures. Where “and” joins values, the source holds several entries; their conditions need not be identical. Equal values may be shown once. Out of some 420,000 compounds screened, about 50,000 (12%) were called active. Not shown: some 26% with an inconclusive outcome. The call rests on the fitted dose curve; in most records, active means well fitted inhibition curve with a large enough effect; inconclusive means small, poorly fitted or top-dose-only effect; inactive means flat fitted curve, though single readings scatter. Shown is part of a subset that was picked to be rich in actives. More than one record can exist for a structure, and the calls need not agree.
On the % scale 0 is the no-effect control and ±100 the full control effect; potency means the concentration at half of the fitted maximal effect.

This assay can be described thus: qHTS for Inhibitors of human tyrosyl-DNA phosphodiesterase 1 (TDP1): qHTS in cells in presence of CPT. Further: nearly all actives have a fitted effect of over 55% in size. To be noted: chicken DT40 Tdp1-/-;hTDP1 cells + 20 nM CPT, ATP luminescence, 48 h; series mostly up to 46.2 µM; activity change, negative = growth inhibition: at the top concentration. An excerpt:
Human tyrosyl-DNA phosphodiesterase 1 (TDP1) is a novel repair gene, and we propose to use it as a new target for anticancer drug development. TDP1 is not an essential protein, but under treatment with topoisomerase I poison (camptothecin: CPT), TDP1 works as a critical factor for cell survival. To directly identify novel TDP1 inhibitors active in a cellular environment, we have knocked-out the Tdp1 gene in chicken DT40 cells (Tdp1-/-) and generated a complemented counterpart cells that contains a stable transfection of the human TDP1 gene (Tdp1-/-;hTDP1 cells). For the primary screen, Tdp1-/-;hTDP1 cells will be exposed to small molecules in the presence or absence of CPT, and their growth kinetics will be evaluated after 48 hours by measuring ATP activity. […] The hit compounds will then be evaluated in the presence or absence of CPT using Tdp1-/- cells. […] In tertiary assays, biochemical gel-based assays will be used to assess whether the hit compounds specifically target TDP1. To this end, we have screened this cell line against the MLSMR in two primary screens. In one screen we add CPT and in the other we screen in the absence of CPT; this AID represents the screen where CPT was present. NIH Chemical Genomics Center [NCGC] NIH Molecular Libraries Probe Centers Network [MLPCN] MLPCN Grant: MH095538 Assay Submitter (PI): Yves Pommier, NCI
DT40-hTDP1 cells with 20 nM Camptothecin (add 20 microL of 1 mM CPT stock in 1 L of cell culture medium) were dispensed at 400 cells/5microL/well in tissue culture treated 1536-well white wall/solid bottom assay plates (Greiner Bio-One North America, NC, U.S.A.) using a Multidrop Combi 8 channel dispenser (Thermo Fisher, Waltham, MA, USA). 23 nL compounds and controls were transferred using the pin tool (Kalypsys, San Diego, CA, USA) to the assay plates. The assay plates were then incubated at 37 masculineC for a minimum 48 hr. Three microL of Cell Titer Glo solution was added to the plates and incubated at RT in dark for 30 min. Luminescence was read using ViewLux (Perkin Elmer) with 1 sec exposure slow speed, high gain and 2x binning.
In general terms: In qHTS, concentration-response curves come from the screen itself.
With `OCC[C@H]1C[C@@H](O)[C@H](O)[C@]2(OCCCc3ccccc32)O1`, the “activity change, negative = growth inhibition” value was -25.4% (inactive). Still for that read-out and setting: then `O=C(NC1CCCCC1)C1CCCN(S(=O)(=O)c2ccc(Br)s2)C1` (configuration not stated), with -19% (inactive). The same measure, in the same setting: to `CCCCOc1ccc(-c2nnc(-c3ccco3)o2)cc1` belongs -21.4% (inactive).

Take `COc1ccc(-c2c3c(=O)n(C)c(=O)n(C)c3cn2NC(C)=O)cc1`: the “activity change, negative = growth inhibition” value is -0.679% (inactive). On to `CC[C@]12c3[nH]c4cc(CCC(=O)N(C)C)ccc4c3CCN1C(=O)[C@@H](CC(=O)NCCCN(C)C)C[C@@H]2C(=O)N1CCN(C(=O)c2ccco2)CC1`, for which the Potency result was “inactive”.

As to `Cc1ccccc1OC/C(O)=C(\C#N)c1nc2ccccc2[nH]1`, the “activity change, negative = growth inhibition” value is -3.62% (inactive). Still for that read-out and setting: then `CN1CCC(=NNC(=O)c2ccc(N(Cc3ccc(Cl)cc3)S(C)(=O)=O)cc2)CC1`, with 4.52% (inactive); and `COC(C[C@@H](O)C[C@H](O)[C@H](C)OCc1ccccc1)OC`, with -2.51% (inactive). On the same count and under the same terms, to `CCOc1ccccc1C1CC(c2cccc(NS(C)(=O)=O)c2)=NN1C(=O)c1ccccc1` (configuration not stated) belongs -6.18% (inactive); to `COc1ccc(NC(=O)N2CC3(CCN(C(=O)c4cccn4C)CC3)C2)cc1`, -10.5% (inactive).

Take `CS(=O)(=O)c1ccc(-c2nnn(CC(=O)Nc3ccc4c(c3)OCCO4)n2)cc1`: the “activity change, negative = growth inhibition” value is -0.0542% (inactive).

Take `O=C(CN1CCN(C(=O)c2cccc(F)c2)CC1)Nc1ccccc1F`: the “activity change, negative = growth inhibition” value was 0.779% (inactive). Still for that read-out and setting: then `Cc1ccc(NC(=O)c2csc3c2CCCC3)cc1`, with -0.361% (inactive). On to `CC1CCCCC1NC(=O)/C(C#N)=C/C=C/c1ccccc1[N+](=O)[O-]` (configuration not stated), for which the Potency was 10.3 µM (active). As to `COc1cc(-n2c(C)nc3cc(C(=O)NCc4ccco4)ccc32)cc(OC)c1OC`, the “activity change, negative = growth inhibition” value is -3.22% (inactive). In the case of `CCOC(=O)[C@H]1[C@H]2COc3ccccc3[C@@H]2N2C(=O)CN(Cc3ccccc3)C(=O)[C@@]12C`, the “activity change, negative = growth inhibition” value is 2.35% (inactive). Take `COCCNC(=O)c1cc2c(Br)ccc(Br)c2nc1N`: the “activity change, negative = growth inhibition” value was 1.46% (inactive). Same read-out and setting: to `CCOc1ccc(N(CC(=O)NCC2CCCO2)S(=O)(=O)c2ccc(C)cc2)cc1` (configuration not stated) belongs -25.1% (inactive); to `COc1ccc(N2CC(C(=O)N[C@@H](C)C(=O)N3CCCCC3)CC2=O)cc1` (some centres not stated), 2.81% (inactive). For `CCCCN(C=O)c1c(CC)nc2c(OCCC3CCCCC3)cccn12`, the Potency is 16.4 µM (active).

For the molecule `COc1ccnc2c1c(=O)n(Cc1cccc(F)c1)c(=O)n2C`, the “activity change, negative = growth inhibition” value is -11.8% (inactive). The same measure, in the same setting: then `O=C(Nc1ccccc1N1CCCCC1)c1cccc(F)c1`, with -28.7% (inactive). Regarding `COc1cccc(C(=O)n2ccc(-c3cccs3)n2)c1`, the “activity change, negative = growth inhibition” value is 5.04% (inactive). Consider `O=C(CNC(=O)c1cccnc1)N/N=C/c1cc(Br)c(O)c(Br)c1`, for which the “activity change, negative = growth inhibition” value is -5.42% (inactive). Still for that read-out and setting: to `COc1ccc(NC(=O)C2CCC(CNS(=O)(=O)c3csc(C(N)=O)c3)CC2)cc1OC` (configuration not stated) belongs -4.23% (inactive); to `CCN(CC)CCNC(=O)CCCCCn1c(=O)[nH]c2cc(C(=O)OC)ccc2c1=O`, -21.7% (inactive). Still for that read-out and setting: then `O=C1/C(=C/c2ccc(F)cc2)SC(=S)N1NS(=O)(=O)c1ccccc1`, with -3.85% (inactive); and `CCOc1cc(CNCCN(C)C)c(Cl)cc1OCC(=O)NCCc1ccccc1`, with -11.9% (inactive).

For `COc1ccc(-c2onc(C)c2C)cc1S(=O)(=O)NCCc1ccccc1`, the Potency was 20.6 µM (active).

Regarding `Cc1c(C(=O)Nc2cccc(-c3nnc4n3CCCCC4)c2)oc2ccccc12`, the Potency is 14.6 µM (active). The same measure, in the same setting: then `COc1cc(NC(=O)c2noc3c2CSc2ccccc2-3)cc(OC)c1OC`, with 9.2 µM (active). For the molecule `CCCCCn1c(CCCNC(=O)c2ccccc2OC)nc2ccccc21`, the Potency was 20.6 µM (active). `CC(=O)Nc1ccc(/C=N/Nc2ccc(C(=O)c3c(C)cc4ccccn34)cc2[N+](=O)[O-])cc1`: the Potency is 18.4 µM (active). Regarding `CCc1ccc(Oc2coc3cc(O)ccc3c2=O)cc1`, the “activity change, negative = growth inhibition” value was -11% (inactive).

Take `CCOC(=O)c1c(NC(=O)CSc2nccc(=O)[nH]2)sc(C)c1C`: the “activity change, negative = growth inhibition” value is -10.7% (inactive).

With `COc1ccccc1OCc1ccc(C(=O)N2CCN(C)CC2)o1`, the “activity change, negative = growth inhibition” value is 7.63% (inactive). Still for that read-out and setting: then `O=C(NCc1nnc(SCC(=O)N2CCCCCC2)o1)c1ccc(F)cc1`, with 3.58% (inactive).

As to `O=C(NCCS(=O)(=O)NCc1ccc(F)cc1)c1ccccc1`, the “activity change, negative = growth inhibition” value was -16.7% (inactive). On the same count and under the same terms, to `O=C(OCCOc1ccccc1F)c1cc(S(=O)(=O)N2CCOCC2)ccc1F` belongs 10% (inactive); to `NS(=O)(=O)c1ccc(NC(=O)COc2ccc(S(=O)(=O)NC3CCCCC3)cc2)cc1`, -27.9% (inactive); to `C=CCO/N=C/C1=C(O)C(C(=O)OC)C(C)(C)CC1=O` (configuration not stated), 3.24% (inactive). The same measure, in the same setting: then `COc1ccccc1OCc1nc2ccccc2s1`, with -16.1% (inactive). For the molecule `CCOCc1nnc(NC(=O)CCS(=O)(=O)Cc2ccccc2)s1`, the Potency is 9.2 µM (active). Turning to `Cn1c(=O)c(=O)n(C)c2cc(S(=O)(=O)CCC(=O)N3CCCCC3)ccc21`, the “activity change, negative = growth inhibition” value is -16.2% (inactive). On the same count and under the same terms, to `S=c1[nH]nc2c3c4c(sc3ncn12)CCCC4` belongs -7.17% (inactive); to `CC1CCN(C(=O)/C(=C\c2ccccc2)NC(=O)c2ccccc2)CC1`, 1.54% (inactive). On the same count and under the same terms, then `O=C(Nc1cccc(F)c1)c1cc(-c2ccco2)nc2ccccc12`, with 1.56% (inactive). Turning to `COc1cccc2c1cc1c(=O)n(CC(=O)N3CCN(c4cccc(Cl)c4)CC3)nc(C)n12`, the “activity change, negative = growth inhibition” value is -12.6% (inactive). On to `c1ccc(-c2nc(NCc3ccco3)c3ccccc3n2)cc1`, for which the Potency was 16.4 µM (active).

With `CC(C)Nc1ccc(-n2nc3ccccc3[n+]2[O-])cc1`, the “activity change, negative = growth inhibition” value is 11.5% (inactive). Consider `COCCNc1ccnc(-c2cccc(NS(C)(=O)=O)c2)n1`, for which the “activity change, negative = growth inhibition” value is -0.332% (inactive). With `O=S(=O)(Cc1nnnn1-c1ccc(Br)cc1)c1ccc(F)cc1`, the “activity change, negative = growth inhibition” value is -16.3% (inactive). Take `O=C(COCc1cc(-c2ccc3c(c2)OCO3)on1)N1CCN(c2cccc(Cl)c2)CC1`: the Potency result is “inactive and 18.4 µM (active)”.

In the case of `COc1ccc(C(=O)OCC(=O)Nc2cc(C)on2)cc1F`, the “activity change, negative = growth inhibition” value was -15.2% (inactive). Turning to `CCN(CC)c1ccc(/C=C/c2c(C)cnc3ccc(C)cc23)cc1`, the Potency was 11.2 µM (active). Consider `O=C(CSCc1ccccc1)Nc1ccccc1`, for which the “activity change, negative = growth inhibition” value is 20.1% (inactive). Same read-out and setting: then `O=C(NCCCNc1ccc([N+](=O)[O-])cc1Cl)c1ccccc1F`, with 6.04% (inactive). `Cc1c(NC(=O)c2cc(=O)c3ccccc3o2)c(=O)n(-c2ccccc2)n1C`: the “activity change, negative = growth inhibition” value is 6.89% (inactive). Same read-out and setting: then `Cn1c(=O)n(Cc2c(F)cccc2Cl)c(=O)c2c1nc1n2CCN1c1ccc(F)cc1`, with -6.42% (inactive); and `COc1cc(/C=N/NC(=O)CCc2n[nH]c(=O)[nH]c2=O)ccc1O`, with 21.9% (inactive); and `Cc1nc(N)sc1-c1ccccc1`, with -0.668% (inactive). Still for that read-out and setting: then `Cc1ccc2nc(NC(=O)c3nc(SCc4ccccc4F)ncc3Cl)sc2c1`, with 4.39% (inactive). Take `CC(=O)c1ccc(S(=O)(=O)NC2CC(=O)N(c3ccc4c(c3)OCCO4)C2)cc1` (configuration not stated): the “activity change, negative = growth inhibition” value was -2.96% (inactive).

`O=C(/C=C/c1cn(CC(O)CN2CCc3ccccc32)c2ccccc12)c1ccc(Br)cc1` (configuration not stated): the Potency was 18.4 µM (active).

As for `O=C(NN=Cc1ccc2c(c1)CCC2)c1ccccc1O`, the “activity change, negative = growth inhibition” value was -23% (inactive).

As for `O=C(CCl)Nc1cccc(CP(=O)(c2ccccc2)c2ccccc2)c1`, the Potency was 3.26 µM (active). With `O=S(=O)(/C=C/c1ccccc1)N1CCNCC1`, the “activity change, negative = growth inhibition” value is -4.52% (inactive).
